# Laboratory results taken from PubChem BioAssay AID588342 (National Center for Advancing Translational Sciences (NCATS), 2011).
# Out of some 360,000 compounds screened, about 25,000 (6.9%) were called active. Another 9% or so got no clear call; they are omitted. The sample as a whole holds a higher share of actives than the screen did. A number with no mark means an inactive call. The call rests on the fitted dose curve; in most records, active means well fitted inhibition curve with a large enough effect; inconclusive means small, poorly fitted or top-dose-only effect; inactive means flat fitted curve, though single readings scatter.
# Target: Luciferin 4-monooxygenase (Photinus pyralis) (UniProt P08659)
# Sequence (P08659 whole entry, looked up): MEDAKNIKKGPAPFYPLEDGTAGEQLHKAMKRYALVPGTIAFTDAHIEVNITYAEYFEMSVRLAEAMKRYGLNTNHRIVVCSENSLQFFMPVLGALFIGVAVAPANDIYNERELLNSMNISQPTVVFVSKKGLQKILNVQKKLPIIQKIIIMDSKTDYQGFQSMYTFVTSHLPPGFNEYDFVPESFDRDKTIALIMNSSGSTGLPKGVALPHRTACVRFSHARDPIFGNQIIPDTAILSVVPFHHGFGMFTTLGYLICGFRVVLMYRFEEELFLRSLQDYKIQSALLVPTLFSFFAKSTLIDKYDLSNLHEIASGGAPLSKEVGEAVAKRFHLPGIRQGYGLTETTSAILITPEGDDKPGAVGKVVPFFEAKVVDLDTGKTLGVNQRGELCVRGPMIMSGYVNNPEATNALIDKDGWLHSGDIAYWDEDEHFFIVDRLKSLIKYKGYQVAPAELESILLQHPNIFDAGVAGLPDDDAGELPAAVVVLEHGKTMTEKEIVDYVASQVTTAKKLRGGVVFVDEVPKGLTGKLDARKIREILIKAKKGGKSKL
# Experiment: qHTS profiling assay for firefly luciferase inhibitor/activator using purifed enzyme and Km concentrations of substrates (counterscreen for miR-21 project); further: nearly all actives have a fitted effect of over 55% in size;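 on activity change, negative = inhibition: plate controls were vehicle for no effect and reference inhibitor for full effect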
# Conditions: purified FLuc, luminescence inhibition; series mostly up to 57.5 µM; activity change, negative = inhibition: at the top concentration
# Outline: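 Purified P. pyralis luciferase, 10 nM final, with Km-level 10 uM D-luciferin and 10 uM ATP in 50 mM Tris acetate pH 7.5, 10 mM Mg acetate, 0.01% Tween-20, 0.05% BSA; 6-point qHTS titration about 60 µM downward; luminescence read.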
# Potency means the concentration at half of the fitted maximal effect.
Structure (SMILES),"activity change, negative = inhibition [%]",Potency
COc1cccc(N(CC(=O)Nc2cccc(F)c2)S(C)(=O)=O)c1,3.97,
COC(=O)c1c(NC(=O)C(=O)N2CCCCC2)sc2c1CC(C)(C)OC2,0.968,
COC(=O)c1cc(=O)n(-c2c(Cl)cc(C(F)(F)F)cc2Cl)[nH]1,-0.736,
COc1ccc(C(=O)C2CCCN(S(=O)(=O)c3cccc(C)c3)C2)c(C)c1 (stereo not given),5.75,
Cc1ccc(-c2cc(C(=O)N/N=C/C=C/c3ccco3)c3ccccc3n2)cc1C,,1.07 µM (active)
Cc1ccc(C)c2c1cc(C)c1nnc(SCC(=O)Nc3cccc(C(=O)O)c3)n12,1.26,
COc1cccc(CNC(=O)c2ccc3c(c2)N(Cc2ccc(C(F)(F)F)cc2)C(=O)c2ccccc2S3)c1OC,-4.21,
Nc1c(N(CCCO)C(=O)C2CCCC2)c(=O)[nH]c(=O)n1Cc1ccccc1,0.813,
COc1ccc(CCNC(=O)c2nn(C)c3c2CSc2ccccc2-3)cc1OC,-17.3,
CC1(C)CC(=O)C=C(c2ccc3ncccc3c2)C1,-12.7,
O=C(CSc1nc(=O)n2ccccc2n1)Nc1ccc2c(c1)OCCO2,-14.3,
COc1ccc([C@H]2CC(=O)C=C(c3ccc(C)cc3)C2)cc1,-13.8,
O=C(COC(=O)c1cc(=O)[nH]c2ccccc12)NCc1cccc(Cl)c1,2.01,
C=CCn1cc(Cl)cc(C(=O)Nc2ccccc2)c1=O,,16.9 µM (active)
CNC(=O)c1ccc(-c2nc(CN3CCc4ccccc43)c(C)o2)cc1,-0.293,
CCOc1ccc2nc(C(=O)N3CCCC(C)C3)sc2c1 (stereo not given),,1.69 µM (active)
COc1ccc(OC)c(NC(=O)Cn2c(=O)n(Cc3ccccc3)c(=O)c3ccccc32)c1,-0.577,
C=CCSc1nsc(NC(=O)Nc2cccc(C(C)=O)c2)n1,,15.1 µM (active)
O=C(c1ccccc1)N1N=C(c2ccccc2O)CC1c1ccc(Br)cc1 (stereo not given),-0.906,
COc1cccc(C(=O)NNS(=O)(=O)c2ccc(F)cc2)c1,-3.77,
COc1cccc(-c2coc3cc4oc(=O)c(CC(=O)O)c(C)c4cc23)c1,,19 µM (active)
O=C(Cn1ccc(=O)[nH]c1=O)Nc1ccc(C(=O)O)c(O)c1,-4.38,
COc1ccc(N2CCN(C(=O)c3ccccc3NC(=O)C3=C(C)OCCS3)CC2)cc1,1.81,
Cc1cc(=O)oc2c(C)c(OC(C)C(=O)NC3CCN(Cc4ccccc4)CC3)ccc12 (stereo not given),0.301,
Cc1cc(C)cc(OCC(=O)Nc2ccc(N3CCOCC3)cc2N2CCOCC2)c1,1.89,

Structure (SMILES),"activity change, negative = inhibition [%]",Potency
CCOC(=O)N1CCN(C(=O)COC(=O)c2cccc(S(C)(=O)=O)c2)CC1,-1.79,
CCN(CC)CCNC(=O)c1ccc(NC(=O)c2cc(-c3ccncc3)nc3ccccc23)cc1,-1.21,
COc1cc(/C=N/NC(=O)CNC(=O)c2ccncc2)ccc1OC(C)=O,3.06,
CCOc1ccc(NC(=O)CN(C)C(=O)CCSc2ccc(F)cc2)cc1OCC,3.51,
COc1ccc(NC(=O)CC2COc3ccccc3O2)c(OC)c1 (stereo not given),-1.63,
Cc1cc(C)c2sc(NC(=O)c3ccc(S(=O)(=O)N4CCCC4)cc3)nc2c1,-1.89,
CCOc1ccccc1NC(=O)Cn1c(=O)n(-c2cccc(C)c2)c(=O)c2c1c1cc(OC)ccc1n2C,1.32,
O=C(Cn1c(=O)n(Cc2cccs2)c(=O)c2cccnc21)Nc1ccc(F)cc1,-12.1,
S=C(NCc1ccc2c(c1)OCO2)NCc1ccco1,-12.6,
CCOc1ccc(N/C=C/C(=O)c2ccccc2)cc1,,0.269 µM (active)
CCCCOc1ccc(C(=O)Nc2cccc(-c3nc4ccccc4o3)c2C)cc1,0.726,
Cn1nc(C(C)(C)C)c(NC(=O)c2sccc2Cl)c1C(C)(C)C,-1.09,
Cc1ccc2c(=O)c(C(=O)c3ccc(Cl)cc3)cn(CC(=O)NC3CCCCC3)c2n1,-2.08,
O=C(Cc1ccccc1)Nc1ccc(C(=O)Nc2ccccc2C(=O)O)cc1,-0.802,
COc1cccc(/C=C2\C=C(c3ccc(C)cc3)OC2=O)c1OC(C)=O,,15.1 µM (active)
O=C(C1CCN(c2nnc(-n3cccc3)s2)CC1)N1CCc2ccccc2C1,1.79,
CN1CCN(CCNC(=O)Nc2ccccc2[N+](=O)[O-])CC1,-1.04,
O=C(CSc1ccccc1)Nc1ccc(C(=O)Nc2cccc(O)c2)cc1,-19.6,
CC(C)(C)c1ccc(/C=C2\Oc3c(ccc(O)c3CN3CCN(CCO)CC3)C2=O)cc1,-7.13,
CCc1ccccc1OCC(=O)Nc1ccc2c(c1)OCCO2,,10.7 µM (active)
Cc1ccccc1CC1(CO)CCCN(C(=O)c2cc(-c3ccccc3)no2)C1 (stereo not given),-8.7,
COCCn1c(C)cc(C2=NNC(=Nc3ccc(F)cc3)SC2)c1C,,3.38 µM (active)
O=C(Nn1cnc2ccccc2c1=O)c1ccc(F)cc1Cl,,13.5 µM (active)
CC(=O)Nc1nc2ccccc2n1Cc1ccc(C)cc1,2.31,
COc1ccc2nc(SCC(=O)Nc3c(C)cc(C)cc3C)[nH]c2c1,6.49,
